Screening results (PubChem)
Rows were chosen to be rich in hits. Some 4.4% of all compounds tested hit in one or more screens of this group.
TRHR PAM = qHTS for Small Molecule Agonists and Allosteric Enhancers of Human TRH Receptor: Primary Screen for Enhancers; actives 0.66% (n = 360,000); AID 493056, 2011; Thyrotropin-releasing hormone receptor (Homo sapiens), P34981; TRHR cells, fluo-8 calcium fluorescence, EC20 TRH enhancement; enhancement, % at 2 µM; in the data active = enhancement above about 30%; note: 0% is about no effect
Target sequence (P34981 whole entry, looked up): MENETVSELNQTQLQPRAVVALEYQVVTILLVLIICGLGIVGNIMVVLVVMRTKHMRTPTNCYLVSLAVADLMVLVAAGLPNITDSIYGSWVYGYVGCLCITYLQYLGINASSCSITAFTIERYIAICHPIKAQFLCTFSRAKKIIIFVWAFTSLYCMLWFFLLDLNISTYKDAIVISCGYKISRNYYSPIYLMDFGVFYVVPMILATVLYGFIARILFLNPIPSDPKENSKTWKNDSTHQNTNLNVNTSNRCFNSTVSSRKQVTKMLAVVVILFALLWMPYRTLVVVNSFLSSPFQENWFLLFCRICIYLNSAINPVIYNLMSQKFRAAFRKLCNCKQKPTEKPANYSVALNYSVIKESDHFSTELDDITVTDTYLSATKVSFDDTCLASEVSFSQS
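Enhancer read-out: after compound pinning and an initial kinetic agonist-mode read, an EC20 of TRH (10 nM final) was injected and fluo-8 calcium signal (Ex 480/Em 530) followed at 1 s/cycle for 100 cycles in TRHR-expressing cells.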
D1 PAM = Potentiators of Human D1 Dopamine Receptor: qHTS; HEK293 TREx D1 cells, calcium flux, dopamine EC20 potentiation; potentiation, % at 10 µM; actives 0.036% (n = 360,000); AID 504651, 2011; in the data active = potentiation above about 30%; note: 0% is about no effect
D1 antagonist = Antagonist of Human D 1 Dopamine Receptor: qHTS. D(1A) dopamine receptor (Homo sapiens), P21728. HEK293 TREx D1 cells, calcium flux, dopamine EC80; hits give low values. activity change, negative = inhibition, % at 10 µM. actives 3.2% (n = 360,000). AID 504652, 2011; in the data active = activity change below about -30%; note: % is set by controls: 0 for no effect and ±100 for the full control effect
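Cells carrying a force-coupled, tetracycline-inducible human D1 receptor report calcium flux. Each well gets a 10 s baseline, compound with 180 s monitoring, then an EC80 dopamine stimulus with a second 180 s kinetic read.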
TRHR ag = qHTS for Small Molecule Agonists and Allosteric Enhancers of Human TRH Receptor: Primary Screen for Agonists | AID 493084, 2011 | actives 0.18% (n = 360,000) | activation, % at 2 µM | Thyrotropin-releasing hormone receptor (Homo sapiens), P34981 | TRHR cells, calcium flux fluo-8, FDSS agonist mode; note: 0% is about no effect
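Steps: seed TRHR cells overnight; add fluo-8 no-wash Ca dye, RT 30 min–1.5 h; record 10 s baseline; pin-transfer compounds; monitor fluorescence 1 cycle/s for the agonist window. Calcium increases flag candidate agonists.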
D1 ag = Allosteric Agonists of the Human D1 Dopamine Receptor: qHTS; D(1A) dopamine receptor (Homo sapiens), P21728; HEK293 T-REx D1 cells, calcium flux, agonist mode; activation, % at 2 µM; actives 1% (n = 360,000); note: 0% is about no effect
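Inducible HEK293 T-REx D1 cells, force-coupled to calcium signalling, were plated at 4000 cells/well with tetracycline and held overnight at 30 C. After no-wash calcium dye loading, compound-evoked calcium rise over 180 s flagged agonists.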
USP1 inh = Inhibitors of USP1/UAF1: Primary Screen. Ubiquitin carboxyl-terminal hydrolase 1 (Homo sapiens), O94782. Potency, µM (top dose mostly 57.1 µM), inactives show top-dose activity change, negative = inhibition, hits mostly inhibitors. recombinant USP1/UAF1, Ub-Rhodamine cleavage fluorescence. actives 0.23% (n = 390,000); active = well fitted inhibition curve with a large enough effect; inconclusive = small, poorly fitted or top-dose-only effect; inactive = no such curve, though single readings can be large or run the other way; note: potency is the fitted concentration of half-maximal effect; % is set by controls: 0 for no effect and ±100 for the full control effect; nearly all actives have a fitted effect of over 60% in size
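In this screen, compounds sit with the deubiquitinase complex (1nM) for 15 min at room temperature before Ub-Rho is added at 150nM final. Fluorescence rise is then followed for 6 reads every 60 seconds.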
* hit, by the source's call; ? = inconclusive; / = not tested or not shown; ! = not confirmed by another sample. Cut-off read from the data, not from the text of the source, unless noted: active = activation above about 30%; inactive = the rest.

SMILES	TRHR PAM	D1 PAM	D1 antagonist	TRHR ag	D1 ag	USP1 inh
Cc1nc(Nc2ccncc2)c2oc3ccccc3c2n1	1.3	4.0	-1.5	-0.4	2.4	-8.9%
Cc1cc2c(s1)c1cnn(Cc3cc(F)c(F)c(F)c3)c(=O)c1n2C	0.8	4.2	-8.7	-0.1	0.7	/
C=C(C)C1CC=C(C)/C(=N/NC(=O)c2cccc([N+](=O)[O-])c2)C1 (configuration not stated)	36.6*	7.5	9.2	-0.5	-0.5	-19.6%
COc1ccc(/C=C2\CCC/C(=C\C=N\N(C)C)C2=O)cc1	-9.0	-2.0	-35.1*	1.1	13.5	?
O=C(CSc1nc2c([nH]c3ccccc32)c(=O)n1-c1ccc(Cl)cc1)N1CCCCCC1	-2.9	-4.0	-2.1	0.0	1.6	?
CCCN1C(=O)/C(=C\C=C2\N(CC)c3ccccc3C2(C)C)SC1=S	-2.1	-2.1	1.6	35.6*	91.8*	?
COCCCn1c(=N)c(C(=O)NC2CCCC2)cc2c(=O)n3cc(C)ccc3nc21	3.0	0.5	4.9	10.8	85.6*	-16.3%
Cc1cccc(-c2nnn3c2nc(NCCc2ccc(S(N)(=O)=O)cc2)c2cc(Cl)ccc23)c1	6.1	-3.0	-8.2	0.6	1.0	-21.6%
O=[N+]([O-])c1cc(S(=O)(=O)N2CCCC2)ccc1NN=C1CCCCC1	1.3	-5.7	5.2	0.7	0.2	-3.1%
COc1cc(NC(=O)C2CC(c3c(F)cccc3Cl)=NO2)cc(OC)c1OC (configuration not stated)	1.8	-6.9	-38.6*	-1.1	19.9	-25.9%
CCc1c(C)nc(SCC(=O)NNC(=O)Cc2ccc(OC)cc2)[nH]c1=O	-4.1	-10.3	-10.6	-0.3	2.7	-6.5%
CCOC(=O)C1CCCN(Cc2c(Cl)cccc2Cl)C1 (configuration not stated)	-2.1	-6.6	-35.6*	-0.6	1.7	-1.9%
O=C(NCc1cccc(Br)c1)c1cccn1-c1nnc(N2CCCCC2)s1	2.9	2.5	13.1	0.2	1.8	-8.2%
CCc1nnc(NC(=O)CSc2nccn2Cc2ccccc2)s1	-2.3	0.8	-6.5	-0.1	8.4	-8.4%
CCCNC(=O)c1ccc2c(=O)c(O)c(-c3cccc(Br)c3)[nH]c2c1	4.9	-8.3	-35.9*	-0.5	6.3	-24.4%
Cn1c2c(c(=O)n(C)c1=O)C(c1ccccc1OC(F)F)C1=C(CCCC1=O)N2 (configuration not stated)	-1.5	-3.8	-36.4*	-0.1	10.2	0.4%
COc1cc(NC(=O)CN2C(=O)CN(C)C(=O)c3ccccc32)cc(OC)c1OC	4.9	-1.9	9.4	-0.3	0.5	-18.1%
O=C1CCCC(=O)N1c1ccc(N2CCN(c3ccccc3)CC2)c([N+](=O)[O-])c1	9.6	-6.7	-45.6*	0.5	4.5	-5.4%
Cc1ccc(N/C(N)=N/c2nc(C)cc(N3CCCCC3)n2)c(C)c1	-16.1	-8.2	-98.7*	3.7	15.8	-4.6%
COc1ccc2c(c1)c(N1CCCC1=O)c(C(=O)Nc1ccc(Cl)cc1C)n2C	-5.6	-1.9	-4.8	0.3	3.6	-30.8%
N#Cc1cc2ccccc2nc1SCC(=O)Nc1ccccc1N1CCOCC1	-7.3	-3.0	-10.3	19.7	62.1*	-21.7%
CCc1ccc(Cn2nnc(C(=O)Nc3ccc(OC)cc3OC)c2N)cc1	7.0	/	13.8	5.2	33.4*	1.2%
CCN(CC)Cc1c(O)ccc2c(-c3ccccc3)cc(=O)oc12	-1.9	-12.8	-31.1*	0.0	2.6	-11.9%
Cn1c(=O)oc2cc(S(=O)(=O)N3CCCC(C(=O)NCCc4ccccc4)C3)ccc21 (configuration not stated)	-2.0	-2.9	-3.7	-1.0	0.3	-25.1%
COc1ccc(CCN(C)C(=S)Nc2ccc(SC(F)F)cc2)cc1OC	5.1	-7.0	-27.6	0.2	24.3	-16.3%
SMILES	TRHR PAM	D1 PAM	D1 antagonist	TRHR ag	D1 ag	USP1 inh
CCOC(=O)C1=C(C)N=c2s/c(=C\c3ccc(OCC(=O)O)cc3)c(=O)n2C1c1ccccc1 (configuration not stated)	0.2	3.0	13.2	1.3	7.8	-10.9%
COc1ccc(Nc2c(-c3ccc(C)o3)nc3cc(C)ccn23)cc1	-10.8	0.9	0.4	-1.5	0.2	-18.3%
Cc1ccc(S(=O)(=O)N2CCCCC2)cc1NC(=O)C1=NN(c2ccccc2)C(=O)CC1	-6.0	-9.2	-43.9*	0.2	5.8	-22.3%
CC(NC(=O)c1ccc(=O)oc1)c1ccccc1 (configuration not stated)	3.8	-8.2	-33.6*	0.1	0.6	-3.6%
O=C(CCSCc1ccccc1Cl)NCc1ccc(F)cc1Cl	2.3	-0.8	-19.1	-0.1	68.0*	-1.6%
CCn1cc(C(=O)N2CCN(c3cccc(Cl)c3)CC2)c2cc(OC)c(OC)cc2c1=O	-4.7	0.2	-52.8*!	-0.6	3.8	-9.9%
CN1CCC(=O)N([C@H](CSc2ccc(Br)cc2)Cc2ccccc2)CC1	-11.6	-6.0	-1.4	0.2	8.8	-9.2%
CCc1ccccc1NC(=O)c1cc(S(=O)(=O)N(CC)c2ccccc2)ccc1F	-0.5	0.2	4.4	0.3	-0.3	-18.5%
COc1ccc(CNC(C)C2COc3ccccc3O2)c(OC)c1 (configuration not stated)	0.2	-2.8	-12.5	0.3	14.2	-18.7%
CN(Cc1ccccc1)C(=O)C1CCC(CNS(=O)(=O)c2ccc3c(c2)CCCC(=O)N3)CC1 (configuration not stated)	-1.3	0.0	-22.3	0.0	5.9	-15.3%
COc1ccc(/C=C(/NC(=O)c2ccccc2)C(=O)N2CCCCC2)cc1OC	25.4	4.3	-0.4	-0.7	72.1*	-23.4%
CC1CCc2c(sc3ncnc(NCc4cccnc4)c23)C1 (configuration not stated)	-4.6	-2.0	-4.5	-0.8	0.6	-11.2%
Cc1nccc(-c2cc(-c3ccc(Cl)cc3Cl)no2)n1	32.8*	-5.0	-14.4	-0.3	1.1	-13.2%
COc1ccc(NC(=O)CN2C(=O)CC(C)(C)S(=O)(=O)c3ccccc32)cc1	-2.3	-8.5	-33.1*	-0.2	0.9	-9.4%
O=C(COC(=O)c1cc(=O)[nH]c2ccccc12)Nc1cccc(S(=O)(=O)N2CCOCC2)c1	-8.5	-12.2	-8.7	0.3	3.9	-5.7%
COc1ccc(NC(=O)CCC2CCCC2)cc1OC	-2.4	-1.3	7.0	-0.3	2.4	-11.3%
O=C1c2ccccc2NC(c2ccc(O)cc2)N1c1ccccc1 (configuration not stated)	-0.1	1.8	-75.4*	0.3	0.3	-4.8%
